This is a sample that favours compounds with a hit; in the whole collection about 0.9% have one here.
SRC2 TRFRET art: TR-FRET artefact, counter-screen to PPARgamma/SRC-2 agonist assay; stronger effect = higher value; TR-FRET ratio at 8 µM; 0.4% of 200,000 active
SRC3 TRFRET art: counter-screen for PPARgamma SRC-3 recruitment agonists: TR-FRET artefact; PPARgamma/SRC-3 format; stronger effect = higher value; TR-FRET ratio at 8 µM; 0.39% of 99,000 active; AID 1048
PPARg SRC2 recr: PPARgamma-driven SRC-2 recruitment agonism. P37231. PPARgamma LBD-SRC-2 recruitment, biochemical. activation, % at 8 µM. 0.34% of 200,000 active. AID 1032; in the data active = activation above about 22%
Target sequence (P37231 whole entry, looked up, the tested form may be a part): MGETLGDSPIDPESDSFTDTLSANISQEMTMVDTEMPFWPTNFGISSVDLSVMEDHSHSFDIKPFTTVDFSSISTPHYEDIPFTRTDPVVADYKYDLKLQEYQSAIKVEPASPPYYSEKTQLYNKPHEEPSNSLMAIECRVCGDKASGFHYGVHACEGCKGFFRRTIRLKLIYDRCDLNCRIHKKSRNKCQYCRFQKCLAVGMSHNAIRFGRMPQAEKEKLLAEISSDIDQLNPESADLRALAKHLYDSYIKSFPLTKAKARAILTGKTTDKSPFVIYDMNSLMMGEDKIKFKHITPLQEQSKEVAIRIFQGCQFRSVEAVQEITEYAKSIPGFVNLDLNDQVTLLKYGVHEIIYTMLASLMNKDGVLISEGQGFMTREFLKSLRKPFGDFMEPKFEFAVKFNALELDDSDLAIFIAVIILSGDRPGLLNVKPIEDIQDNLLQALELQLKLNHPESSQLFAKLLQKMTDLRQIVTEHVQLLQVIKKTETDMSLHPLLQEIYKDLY
PPARg SRC-1 ag: PPARgamma-driven SRC-1 recruitment agonism; AID 631; 0.41% of 200,000 active; PPARgamma-SRC-1 coactivator recruitment biochemical assay; P37231; activation, % at 8 µM; in the data active = activation above about 19%
SRC1 TRFRET art: TR-FRET artefact, counter-screen to PPARgamma/SRC-1 agonist assay | TR-FRET detection artefact counter-screen, emission ratio; stronger effect = higher value | TR-FRET ratio at 8 µM | 0.34% of 99,000 active | AID 1051; in the data active = TR-FRET ratio above about 2300
PPARg SRC3 recr: agonists of human PPARgamma SRC-3 coactivator recruitment. P37231. biochemical PPARgamma/SRC-3 coactivator recruitment assay. activation, % at 8 µM. 0.26% of 200,000 active. AID 731; in the data active = activation above about 23%
A number is an active result; . = inactive; / = not tested or not shown. Rule as the data show it, unless noted: active = TR-FRET ratio above about 2000; inactive = the rest.

SMILES	SRC2 TRFRET art	SRC3 TRFRET art	PPARg SRC2 recr	PPARg SRC-1 ag	SRC1 TRFRET art	PPARg SRC3 recr
O=C(O)CSc1nc(-c2ccccc2)nc2c1oc1ccccc12	.	/	.	.	/	.
O=C(NCc1ccc2c(c1)OCO2)c1ccc(S(=O)(=O)N2CCOCC2)cc1	.	.	.	.	.	.
CCOc1ccc(-c2n[nH]c(=S)o2)cc1	.	.	.	.	.	.
Cc1sc(NC(=O)Cc2ccc3c(c2)OCO3)nc1-c1ccc2c(c1)CCN2C(=O)c1ccccc1F	.	.	.	.	.	.
Cc1sc(NC(=O)Cc2ccc3c(c2)OCO3)nc1-c1ccc2c(c1)CCN2C(=O)c1ccc(F)cc1	.	2623	.	.	.	.
Oc1c(Br)cc(Br)cc1C=NCc1ccc(F)cc1	.	.	.	20.7	.	.
S=c1[nH]nc(-c2ccccc2)n1C1C=CCCC1 (configuration not stated)	.	.	.	.	2316	.
CCc1nc(SCC(=O)NCCc2ccccc2)c2oc3ccccc3c2n1	2202	/	.	.	/	.
Cc1ccc(NC(=O)CSc2nnc(-c3ccc(S(=O)(=O)N4CCCC4)cc3)o2)cc1C	.	/	.	21	/	.
COc1ccc(-c2nnc(SCC(=O)NCc3cccs3)n2CC(C)C)cc1	.	/	.	.	/	.
O=c1cnnc(SCc2ccc([N+](=O)[O-])cc2)[nH]1	.	.	45	79	.	73
Cc1cc(OCC(=O)Nc2cc(-c3nn4c(C)nnc4s3)ccc2C)ccc1Cl	.	/	.	89	/	.
O=C(Nc1nc(-c2ccncc2)cs1)c1ccc(S(=O)(=O)N2CCOCC2)cc1	.	/	.	.	/	.
COc1ccc(-n2nnnc2SCC(=O)c2cc3ccccc3o2)cc1	2072	/	.	.	/	.
CCOC(=O)c1cnc2c(C)c(Cl)ccc2c1N1CCOCC1	.	/	.	.	/	40
CCOC(=O)c1sc2nc(C(C)C)c3c(c2c1N)CCC3	.	.	.	.	.	.
COc1cc(OC)cc(C(=O)NCC(=O)OCC(=O)/C=C2/N(C)c3ccccc3C2(C)C)c1	.	.	.	.	.	.
N#CC(C#N)=c1ccc2c(c1)NC1(CCCCC1)N=2	.	/	28	39	/	29
CCCn1nc(CC(=O)OCC)c2ccccc2c1=O	.	/	.	.	/	.
Cc1ccc(CN2CCN(Cc3cccc(OCCO)c3)CC2CCO)o1 (configuration not stated)	.	.	22	.	.	.
COC(=O)c1cnn(-c2nc3c(C)cccc3s2)c1C	.	/	.	61	/	.
Cc1cc2cc(CNC(=O)C3CC3)ccc2n1C	.	/	.	.	/	.
COc1ccc(-c2cc(-c3cccs3)c(C#N)c(SCC(=O)NCc3ccccc3OC)n2)cc1	.	/	.	27	/	.
c1ccc(-n2ncc3c(NCc4cccs4)ncnc32)cc1	.	2147	.	.	.	.
Cn1cccc1CC(=O)N/N=C/C(Cl)=C/c1ccccc1	.	.	.	.	2381	.
SMILES	SRC2 TRFRET art	SRC3 TRFRET art	PPARg SRC2 recr	PPARg SRC-1 ag	SRC1 TRFRET art	PPARg SRC3 recr
Cc1ccc(S(=O)(=O)NCc2ccc3c(c2)cc(C)n3C)cc1	2007	/	.	.	/	.
CN(C)S(=O)(=O)c1ccc(Cl)c(NC(=O)CSc2nnnn2-c2ccc(O)cc2)c1	2002	.	.	.	.	.
Cc1cccc(NC(=O)c2cc(-c3ccc(C)s3)nc3ccccc23)n1	2007	2191	.	.	.	.
COc1cccc(CNC(=O)CCC2CCCN(Cc3cc4ccccc4o3)C2)c1 (configuration not stated)	.	.	.	.	.	.
Cc1nc(SCC(=O)c2ccc(Cl)s2)c2oc3ccccc3c2n1	.	/	.	19	/	.
CCN(CC)c1ccc(/C=c2\sc3nc4ccccc4n3c2=O)c(O)c1	3056	4506	.	.	5472	.
Cc1ccc(NC(=O)CN(C)C(=O)CCC(=O)c2cccs2)cc1	.	.	.	.	.	.
Cc1nc(Cl)c2c(n1)N(CC(N)=O)C(=O)CO2	.	.	.	.	.	.
CC1CCN(c2nc(Cl)nc(Nc3ccc([N+](=O)[O-])cc3)n2)CC1	.	.	.	.	.	.
CCCCn1c(N)c(N(CC(C)C)C(=O)CN(C)Cc2cccc(OC)c2)c(=O)[nH]c1=O	.	/	.	.	/	.
COc1ccc(CCCc2n[nH]c(=S)o2)cc1	2009	.	.	.	.	.
CCOC(=O)C1C(=O)C=C(c2ccc([N+](=O)[O-])cc2)CC1c1ccccc1 (configuration not stated)	.	/	.	.	/	.
O=C(N/N=C/c1ccco1)c1ccc(NC(=O)c2ccccc2Cl)cc1	1979	.	.	.	.	.
Nc1ccc(-c2cn3cccnc3n2)cc1	.	2118	.	.	.	.
CCc1ccc2c(c1)cc(CN(C(=S)Nc1ccc(Cl)cc1)C1CC1)c1nnnn12	.	/	.	48	/	.
COC(=O)c1sc(NC(=S)NC(=O)c2ccccc2F)nc1C	2016	.	.	.	2321	.
Cn1c(-c2ccco2)n[nH]c1=S	.	.	.	.	.	.
Cc1cc2cc(CN3C(=O)c4ccccc4C3=O)ccc2n1C	.	2708	.	.	.	.
COc1cc2oc(=O)cc(C)c2c(OC)c1OC	.	.	.	.	.	.
NNC(=O)c1cnn(-c2ccccc2)c1-n1cccc1	2005	.	30.2	.	.	.
CC(NC(=O)COC(=O)c1cn(-c2ccccc2)nc1-c1cccs1)c1ccccc1 (configuration not stated)	2073	/	.	.	/	.
CCn1c(O)c(/C=C2\C=Nc3ccccc32)sc1=Nc1ccccc1	.	/	.	.	/	.
CCOC(=O)c1c(NC(=O)CSc2nnc(-c3ccc(C)cc3)o2)sc(C(C)=O)c1C	.	/	.	.	/	.
COCCn1c(=NC(=O)c2cc(-c3cccs3)nc3ccccc23)sc2cc(S(N)(=O)=O)ccc21	.	.	.	.	.	.
CN(C)S(=O)(=O)c1cccc(NC(=O)COC(=O)c2cc(-c3cccc(Br)c3)nc3ccccc23)c1	2575	3725	.	.	2585	25.5
SMILES	SRC2 TRFRET art	SRC3 TRFRET art	PPARg SRC2 recr	PPARg SRC-1 ag	SRC1 TRFRET art	PPARg SRC3 recr
CCSc1nn2c(=O)c3ccccc3nc2s1	.	/	.	.	/	.
Cc1ccc(CN2CCN(Cc3ccc(OC(C)C)cc3)CC2CCO)o1 (configuration not stated)	.	.	.	.	.	.
COc1ccccc1OC(C)C(=O)Nc1nc(-c2ccc(S(=O)(=O)N3CCOCC3)cc2)cs1 (configuration not stated)	2207	/	.	.	/	.
COC(=O)CSc1nnc2n1C(C)(C)Cc1ccccc1-2	.	/	.	.	/	.
COc1ccccc1NC(=O)CSc1c2c(nc3ccccc13)CCC2	.	.	.	.	.	.
CN1/C(=C\C(=O)COC(=O)Cn2nnc(-c3ccccc3)n2)C(C)(C)c2ccccc21	2474	/	.	.	/	.

Source: PubChem (The Scripps Research Institute Molecular Screening Center)
